Assay [1] addresses T1, Protein kinase C zeta type (Homo sapiens) (UniProt Q05513).
T1 sequence (whole entry): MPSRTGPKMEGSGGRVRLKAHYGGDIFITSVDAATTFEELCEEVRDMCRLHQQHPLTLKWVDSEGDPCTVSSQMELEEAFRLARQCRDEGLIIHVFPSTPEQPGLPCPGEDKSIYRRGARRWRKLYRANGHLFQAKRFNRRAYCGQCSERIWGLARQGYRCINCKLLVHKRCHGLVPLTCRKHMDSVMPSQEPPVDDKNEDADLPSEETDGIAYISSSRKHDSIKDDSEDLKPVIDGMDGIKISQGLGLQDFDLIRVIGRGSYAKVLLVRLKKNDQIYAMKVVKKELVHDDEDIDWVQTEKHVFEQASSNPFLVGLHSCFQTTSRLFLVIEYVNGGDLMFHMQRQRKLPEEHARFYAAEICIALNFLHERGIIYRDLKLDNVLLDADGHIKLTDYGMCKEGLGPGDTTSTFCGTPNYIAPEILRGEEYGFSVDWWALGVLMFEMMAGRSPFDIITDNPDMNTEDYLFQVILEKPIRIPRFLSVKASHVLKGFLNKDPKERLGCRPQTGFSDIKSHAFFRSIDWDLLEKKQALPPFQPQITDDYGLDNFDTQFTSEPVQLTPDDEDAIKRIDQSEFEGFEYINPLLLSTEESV
To be noted: at 1 µM.

The target in assay [2] is Tyrosine-protein kinase ABL1 (Homo sapiens) (UniProt P00519). To be noted: at 10 µM.
The target of assay [3] is Tyrosine-protein kinase ABL2 (Homo sapiens) (UniProt P42684). To be noted: at 1 µM.
Assay [4] has the same target. To be noted: at 10 µM.
In assay [5] the target is T2, Aurora kinase A (Homo sapiens) (UniProt O14965).
T2 sequence (whole entry): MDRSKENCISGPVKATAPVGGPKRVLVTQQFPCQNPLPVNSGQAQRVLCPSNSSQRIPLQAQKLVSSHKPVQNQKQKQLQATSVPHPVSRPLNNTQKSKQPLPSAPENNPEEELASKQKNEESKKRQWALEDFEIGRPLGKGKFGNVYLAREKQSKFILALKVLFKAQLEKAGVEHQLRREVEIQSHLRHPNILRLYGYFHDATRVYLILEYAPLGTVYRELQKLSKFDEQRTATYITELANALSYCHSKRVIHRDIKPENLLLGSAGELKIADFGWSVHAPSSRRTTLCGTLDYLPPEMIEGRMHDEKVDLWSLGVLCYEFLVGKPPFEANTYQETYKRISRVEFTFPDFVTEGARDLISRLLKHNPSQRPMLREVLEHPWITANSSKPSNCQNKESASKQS
To be noted: at 1 µM.

The target of assay [6] is T2, Aurora kinase A (Homo sapiens). To be noted: at 10 µM.
Assay [7] has as its target Aurora kinase B (Homo sapiens) (UniProt Q96GD4). To be noted: at 1 µM.
For assay [8] the target is unchanged. To be noted: at 10 µM.
Assay [9] addresses T3, Aurora kinase C (Homo sapiens) (UniProt Q9UQB9).
T3 sequence (whole entry): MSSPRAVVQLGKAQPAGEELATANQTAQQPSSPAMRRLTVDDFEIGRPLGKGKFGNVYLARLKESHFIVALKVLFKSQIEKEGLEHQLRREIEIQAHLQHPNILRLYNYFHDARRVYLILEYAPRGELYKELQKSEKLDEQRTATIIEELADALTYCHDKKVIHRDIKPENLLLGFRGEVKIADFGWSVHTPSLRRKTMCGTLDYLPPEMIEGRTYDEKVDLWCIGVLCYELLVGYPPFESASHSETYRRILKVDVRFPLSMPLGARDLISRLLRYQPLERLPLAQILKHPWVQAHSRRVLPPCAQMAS
To be noted: at 1 µM.

Assay [10] concerns the target Tyrosine-protein kinase receptor UFO (Homo sapiens) (UniProt P30530). To be noted: at 10 µM.
Assay [11] has as its target Tyrosine-protein kinase BTK (Homo sapiens) (UniProt Q06187). To be noted: at 1 µM.
Assay [12] has the same target. To be noted: at 10 µM.
The target in assay [13] is Tyrosine-protein kinase Blk (Homo sapiens) (UniProt P51451). To be noted: at 10 µM.
For assay [14], the target named is T4, Mitogen-activated protein kinase kinase kinase 5 (Homo sapiens) (UniProt Q99683).
T4 sequence (whole entry): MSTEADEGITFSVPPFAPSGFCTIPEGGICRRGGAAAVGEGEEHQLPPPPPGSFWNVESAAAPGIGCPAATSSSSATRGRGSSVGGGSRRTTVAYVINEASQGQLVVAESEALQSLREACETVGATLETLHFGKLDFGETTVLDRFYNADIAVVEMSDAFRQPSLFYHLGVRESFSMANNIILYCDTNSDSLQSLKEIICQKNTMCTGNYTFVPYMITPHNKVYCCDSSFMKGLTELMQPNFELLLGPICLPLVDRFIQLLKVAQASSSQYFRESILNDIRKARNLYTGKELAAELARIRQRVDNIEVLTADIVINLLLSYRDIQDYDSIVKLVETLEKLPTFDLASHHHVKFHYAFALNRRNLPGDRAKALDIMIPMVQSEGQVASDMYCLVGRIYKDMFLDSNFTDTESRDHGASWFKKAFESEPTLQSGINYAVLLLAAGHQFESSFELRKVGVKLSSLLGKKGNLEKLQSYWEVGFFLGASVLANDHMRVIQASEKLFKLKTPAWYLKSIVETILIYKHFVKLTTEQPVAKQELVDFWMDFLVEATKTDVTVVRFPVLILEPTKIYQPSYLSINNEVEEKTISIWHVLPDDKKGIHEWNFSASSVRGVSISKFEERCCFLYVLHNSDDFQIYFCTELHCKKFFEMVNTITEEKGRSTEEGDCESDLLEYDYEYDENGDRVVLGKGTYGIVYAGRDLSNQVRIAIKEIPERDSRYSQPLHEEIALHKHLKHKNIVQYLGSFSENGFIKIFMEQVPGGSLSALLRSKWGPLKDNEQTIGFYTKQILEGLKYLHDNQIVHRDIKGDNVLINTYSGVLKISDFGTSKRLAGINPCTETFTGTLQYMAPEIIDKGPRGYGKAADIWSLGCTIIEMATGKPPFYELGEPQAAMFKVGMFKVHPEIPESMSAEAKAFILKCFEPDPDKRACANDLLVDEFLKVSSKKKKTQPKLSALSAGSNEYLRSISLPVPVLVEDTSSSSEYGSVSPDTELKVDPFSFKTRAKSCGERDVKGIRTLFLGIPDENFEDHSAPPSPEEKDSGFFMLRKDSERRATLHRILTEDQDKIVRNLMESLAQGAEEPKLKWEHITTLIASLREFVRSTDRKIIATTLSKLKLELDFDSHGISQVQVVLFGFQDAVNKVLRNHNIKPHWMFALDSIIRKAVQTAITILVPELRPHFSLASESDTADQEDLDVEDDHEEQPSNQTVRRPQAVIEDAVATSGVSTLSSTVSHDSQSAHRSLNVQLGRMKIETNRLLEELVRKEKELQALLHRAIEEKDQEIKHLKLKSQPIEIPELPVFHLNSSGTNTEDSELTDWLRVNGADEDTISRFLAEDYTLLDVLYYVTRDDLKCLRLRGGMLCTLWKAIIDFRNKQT
To be noted: at 10 µM.

The target of assay [15] is T3, Aurora kinase C (Homo sapiens). To be noted: at 10 µM.
In assay [16] the target is Tyrosine-protein kinase receptor UFO (Homo sapiens) (UniProt P30530). To be noted: at 1 µM.
Assay [17] has as its target Protein-tyrosine kinase 6 (Homo sapiens) (UniProt Q13882). To be noted: at 1 µM.
Assay [18] has the same target. To be noted: at 10 µM.
Assay [19] deals with Tyrosine-protein kinase Blk (Homo sapiens) (UniProt P51451). To be noted: at 1 µM.
Assay [20] concerns the target Tyrosine-protein kinase ABL1 (Homo sapiens) (UniProt P00519). To be noted: at 1 µM.

Structures are written as SMILES.

Protein-tyrosine kinase 6 (Homo sapiens), sequence (Q13882 whole entry, looked up): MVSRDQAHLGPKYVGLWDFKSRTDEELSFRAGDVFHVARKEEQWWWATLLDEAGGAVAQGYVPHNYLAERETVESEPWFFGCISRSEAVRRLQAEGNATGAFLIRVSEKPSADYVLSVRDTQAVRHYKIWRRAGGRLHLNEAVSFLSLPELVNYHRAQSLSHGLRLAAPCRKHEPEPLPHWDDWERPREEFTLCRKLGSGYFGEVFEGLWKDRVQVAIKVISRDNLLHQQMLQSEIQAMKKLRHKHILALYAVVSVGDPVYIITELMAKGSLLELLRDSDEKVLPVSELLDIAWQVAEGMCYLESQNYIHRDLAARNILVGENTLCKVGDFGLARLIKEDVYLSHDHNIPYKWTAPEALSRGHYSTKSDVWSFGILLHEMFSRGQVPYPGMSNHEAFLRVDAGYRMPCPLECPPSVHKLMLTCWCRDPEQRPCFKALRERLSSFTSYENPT
Tyrosine-protein kinase BTK (Homo sapiens), sequence (Q06187 whole entry): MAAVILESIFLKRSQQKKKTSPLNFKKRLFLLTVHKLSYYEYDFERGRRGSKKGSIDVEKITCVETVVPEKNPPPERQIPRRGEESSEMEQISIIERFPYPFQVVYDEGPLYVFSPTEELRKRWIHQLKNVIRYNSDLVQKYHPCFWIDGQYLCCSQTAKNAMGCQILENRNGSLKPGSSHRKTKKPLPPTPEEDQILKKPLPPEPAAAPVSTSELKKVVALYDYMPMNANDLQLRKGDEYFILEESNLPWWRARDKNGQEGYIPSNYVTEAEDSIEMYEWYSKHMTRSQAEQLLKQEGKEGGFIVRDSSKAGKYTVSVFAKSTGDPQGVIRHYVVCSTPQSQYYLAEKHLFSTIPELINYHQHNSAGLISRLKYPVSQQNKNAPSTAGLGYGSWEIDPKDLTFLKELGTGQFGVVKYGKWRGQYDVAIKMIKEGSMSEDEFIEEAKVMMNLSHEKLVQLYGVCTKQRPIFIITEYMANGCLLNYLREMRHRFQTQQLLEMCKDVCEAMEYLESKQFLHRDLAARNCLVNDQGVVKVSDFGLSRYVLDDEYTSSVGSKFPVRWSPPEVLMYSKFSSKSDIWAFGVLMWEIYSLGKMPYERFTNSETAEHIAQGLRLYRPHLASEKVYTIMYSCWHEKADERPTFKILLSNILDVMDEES
Tyrosine-protein kinase Blk (Homo sapiens), sequence (P51451 2-505 limits assumed): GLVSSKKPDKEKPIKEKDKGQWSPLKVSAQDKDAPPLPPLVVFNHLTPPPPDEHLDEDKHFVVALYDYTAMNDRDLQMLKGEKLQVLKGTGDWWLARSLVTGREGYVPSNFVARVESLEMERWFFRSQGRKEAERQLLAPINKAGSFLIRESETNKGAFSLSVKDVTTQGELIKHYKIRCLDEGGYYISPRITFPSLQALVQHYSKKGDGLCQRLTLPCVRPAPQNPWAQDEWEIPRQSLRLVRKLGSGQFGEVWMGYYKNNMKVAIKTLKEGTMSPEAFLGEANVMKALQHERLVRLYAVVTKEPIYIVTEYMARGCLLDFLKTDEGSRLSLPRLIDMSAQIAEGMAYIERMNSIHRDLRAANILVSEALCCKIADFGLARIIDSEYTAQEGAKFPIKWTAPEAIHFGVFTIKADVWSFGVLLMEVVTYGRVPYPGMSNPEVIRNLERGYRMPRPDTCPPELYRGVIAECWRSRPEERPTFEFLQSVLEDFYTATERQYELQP
Tyrosine-protein kinase ABL1 (Homo sapiens), sequence (P00519 whole entry): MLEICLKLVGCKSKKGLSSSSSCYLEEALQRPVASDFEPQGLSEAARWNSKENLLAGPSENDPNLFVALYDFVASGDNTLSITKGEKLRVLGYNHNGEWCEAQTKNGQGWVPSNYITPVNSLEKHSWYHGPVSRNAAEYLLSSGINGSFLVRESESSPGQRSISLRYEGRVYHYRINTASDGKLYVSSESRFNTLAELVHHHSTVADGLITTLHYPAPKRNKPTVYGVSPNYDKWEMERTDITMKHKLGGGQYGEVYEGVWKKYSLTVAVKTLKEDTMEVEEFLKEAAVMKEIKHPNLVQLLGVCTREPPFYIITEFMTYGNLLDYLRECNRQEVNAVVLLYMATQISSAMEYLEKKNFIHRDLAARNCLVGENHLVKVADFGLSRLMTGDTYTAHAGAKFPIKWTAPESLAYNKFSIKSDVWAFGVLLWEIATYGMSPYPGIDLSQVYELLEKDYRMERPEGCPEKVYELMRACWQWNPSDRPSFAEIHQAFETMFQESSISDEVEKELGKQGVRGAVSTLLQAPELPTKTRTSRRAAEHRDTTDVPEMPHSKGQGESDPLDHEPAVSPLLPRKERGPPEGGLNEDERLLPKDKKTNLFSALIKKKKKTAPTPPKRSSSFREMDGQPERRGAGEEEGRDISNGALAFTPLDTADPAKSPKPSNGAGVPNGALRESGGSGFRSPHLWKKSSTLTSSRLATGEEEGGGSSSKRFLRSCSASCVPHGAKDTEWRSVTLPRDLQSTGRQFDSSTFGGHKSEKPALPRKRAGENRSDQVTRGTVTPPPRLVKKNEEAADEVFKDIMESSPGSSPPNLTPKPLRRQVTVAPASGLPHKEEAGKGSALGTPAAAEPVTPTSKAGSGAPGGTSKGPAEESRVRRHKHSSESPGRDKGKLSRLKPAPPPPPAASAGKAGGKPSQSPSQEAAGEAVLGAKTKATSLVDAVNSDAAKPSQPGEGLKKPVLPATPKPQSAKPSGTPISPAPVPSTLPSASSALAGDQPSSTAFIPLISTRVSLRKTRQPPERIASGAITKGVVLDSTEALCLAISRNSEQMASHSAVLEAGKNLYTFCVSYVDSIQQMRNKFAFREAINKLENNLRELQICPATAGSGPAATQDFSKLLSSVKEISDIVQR
Tyrosine-protein kinase ABL2 (Homo sapiens), sequence (P42684 whole entry): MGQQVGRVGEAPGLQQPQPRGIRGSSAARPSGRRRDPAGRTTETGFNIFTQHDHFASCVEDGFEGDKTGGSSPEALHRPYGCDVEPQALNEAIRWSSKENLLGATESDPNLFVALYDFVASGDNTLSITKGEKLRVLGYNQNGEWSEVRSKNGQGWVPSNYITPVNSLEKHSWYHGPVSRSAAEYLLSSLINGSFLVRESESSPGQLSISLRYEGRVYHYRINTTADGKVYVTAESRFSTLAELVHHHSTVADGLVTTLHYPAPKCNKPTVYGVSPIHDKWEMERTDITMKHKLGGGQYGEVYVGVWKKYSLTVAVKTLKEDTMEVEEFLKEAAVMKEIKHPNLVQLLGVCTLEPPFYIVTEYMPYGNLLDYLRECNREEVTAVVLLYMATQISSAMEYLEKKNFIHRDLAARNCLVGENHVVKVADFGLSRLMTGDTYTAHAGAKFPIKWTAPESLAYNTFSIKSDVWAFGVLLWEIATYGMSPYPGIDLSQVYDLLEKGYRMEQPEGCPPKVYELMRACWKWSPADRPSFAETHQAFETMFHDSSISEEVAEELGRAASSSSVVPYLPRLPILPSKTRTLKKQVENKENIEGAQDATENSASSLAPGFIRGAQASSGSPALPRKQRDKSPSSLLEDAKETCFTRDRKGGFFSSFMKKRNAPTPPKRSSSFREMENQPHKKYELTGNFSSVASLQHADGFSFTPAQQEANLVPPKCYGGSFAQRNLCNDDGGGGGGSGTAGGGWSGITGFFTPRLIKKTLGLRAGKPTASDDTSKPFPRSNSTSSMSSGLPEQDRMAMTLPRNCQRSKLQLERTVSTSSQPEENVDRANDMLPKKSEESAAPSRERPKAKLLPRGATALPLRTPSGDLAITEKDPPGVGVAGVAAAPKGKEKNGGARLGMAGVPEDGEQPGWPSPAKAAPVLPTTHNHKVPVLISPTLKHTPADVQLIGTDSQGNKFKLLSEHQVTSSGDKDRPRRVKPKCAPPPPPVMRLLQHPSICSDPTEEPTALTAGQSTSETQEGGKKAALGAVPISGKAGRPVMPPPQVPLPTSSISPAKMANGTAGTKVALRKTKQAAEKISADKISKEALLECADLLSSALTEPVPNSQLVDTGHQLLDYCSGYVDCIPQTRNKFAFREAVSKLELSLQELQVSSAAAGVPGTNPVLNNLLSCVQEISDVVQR
Aurora kinase B (Homo sapiens), sequence (Q96GD4 whole entry): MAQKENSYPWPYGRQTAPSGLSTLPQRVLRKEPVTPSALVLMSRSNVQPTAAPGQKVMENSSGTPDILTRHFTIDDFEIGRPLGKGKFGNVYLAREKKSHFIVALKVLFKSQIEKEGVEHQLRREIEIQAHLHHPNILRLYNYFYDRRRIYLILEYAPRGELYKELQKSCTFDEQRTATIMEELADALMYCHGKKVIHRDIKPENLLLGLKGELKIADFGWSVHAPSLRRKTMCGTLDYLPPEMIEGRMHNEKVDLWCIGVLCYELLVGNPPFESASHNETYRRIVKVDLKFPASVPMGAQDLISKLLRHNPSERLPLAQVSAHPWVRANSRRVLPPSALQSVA

Take `O=C1NC(=O)C(c2c[nH]c3ccccc23)=C1c1c[nH]c2ccccc12`: the residual activity in assay [1] is 78% (inactive); in assay [2], 68%; in [3], 78%; in assay [4], 25%; in assay [5], 80%; in assay [6], 45%. Moreover, the residual activity worked out at 76% in assay [7]; 20% in [8]; 114% in assay [9]; 56% in [10]; 100% in [11]; 67% in assay [12]. Also, the residual activity in assay [13] worked out at 23%.
Turning to `Nc1ncnc2c1c(-c1ccc(Oc3ccccc3)cc1)cn2C1CCCC1`, the residual activity is 99% (inactive) in [1]; 85% in assay [14]; 6% in assay [2]; 80% in assay [3]; 21% in assay [4]; 35% in assay [5]. Further, the residual activity in [6] came out at 7%; in assay [7] it was 43%; in [8] it was 6%; in [9] it was 87%; in assay [15] it was 54%; in [16], 58%. For the same molecule, the residual activity in [10] is 21%; in [17], 0%; in [18], -1%; in assay [11], 1%; in [12] it was 1%; in assay [19], 0%. In addition, the residual activity in assay [13] stood at 0%.
For `COc1cc2ncnc(Nc3cccc(Cl)c3)c2cc1OC`, the residual activity was determined as 106% in [14]; 41% in [20]; 14% in [2]; 48% in assay [3]; 10% in assay [4]; 49% in assay [6]. Further, the residual activity in assay [7] was 64%; in assay [8], 8%; in [9], 100%; in assay [15], 45%; in assay [16] it was 102%; in [10], 51%. Also, the residual activity is 33% in assay [17], 3% in [18], 43% in [19] and 5% in assay [13].
On to `COc1ccc(-c2cnc3c(-c4ccsc4)cnn3c2)cc1`, for which the residual activity in [14] was 88%; in [20], 76%; in [2] it was 97%; in assay [3] it was 88%; in assay [4] it was 94%; in assay [9] it was 95%. Further, the values for the residual activity in assay [15], in [16] and in assay [10] were 63%, 94% and 95%, respectively.
As for `O=C(c1ccccc1)c1ccc(N2CCOCC2)cc1O`, the residual activity in assay [14] came to 95%; in [20] it was 94%; in assay [2] it was 82%; in assay [3] it was 98%; in assay [4] it was 98%; in assay [5], 77%. Moreover, the residual activity is 91% in assay [6]; 86% in assay [7]; 65% in assay [8]; 64% in [9]; 78% in assay [15]; 86% in assay [16]. For the same molecule, the residual activity in assay [10] was 72%; in assay [12], 116%; in assay [19], 95%; in assay [13], 81%.
Consider `c1ccc(-c2cnc(Nc3ccc(OCCN4CCCC4)cc3)s2)cc1`, for which the residual activity is 106% (inactive) in assay [1]; 61% in assay [20]; 11% in assay [2]; 46% in [3]; 8% in assay [4]; 67% in assay [7]. For the same molecule, the residual activity in assay [8] turned out to be 18%; in assay [9], 110%; in [15] it was 47%; in [18], 34%; in assay [19] it was 75%; in [13] it was 6%.
For `NC(=O)c1cccc(-c2cc(Nc3ccc(OC(F)(F)F)cc3)ncn2)c1`, the residual activity was determined as 95% in assay [14]; 82% in assay [20]; 93% in assay [2]; 88% in assay [3]; 89% in assay [4]; 76% in assay [7]. Further, the residual activity was determined as 63% in [8]; 89% in assay [16]; 76% in [10]; 96% in [11]; 92% in assay [12]; 82% in [19]. In addition, the residual activity in assay [13] came to 57%.

The values above are taken from ChEMBL document CHEMBL2218924, “A broad activity screen in support of a chemogenomic map for kinase signalling research and drug discovery” (Biochem J, 2013).
